Compounds with a hit are over-represented: about 11% of the library has one in this group of screens.
HTT aggregate – qHTS Multiplex Assay to Identify Dual Action Probes in a Cell Model of Huntington: Aggregate Formation (GFP); actives 1.1% (n = 220,000); PC12 HttQ103-GFP aggregates, Acumen cytometry, 40 h; Potency, µM (titrated, usually from 46.1 µM), for the others: at the highest dose activity change, negative = inhibition, usual class: inhibitors; further: potency means the concentration at half of the fitted maximal effect; on the % scale 0 is the no-effect control and ±100 the full control effect; nearly all actives have a fitted effect of over 60% in size
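Huntingtin Q103 exon 1–GFP aggregates in induced PC12 cells (100 nM tebufenozide) were quantified by cytometry from lysates, with compounds dosed in titration.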
HPGD block – qHTS Assay for Inhibitors of HPGD (15-Hydroxyprostaglandin Dehydrogenase); 15-hydroxyprostaglandin dehydrogenase [NAD(+)] (Homo sapiens), P15428; purified HPGD, NADH fluorescence kinetic, PGE2 substrate; AID 894, 2007; Potency, µM, inactives show at the highest dose activity change, negative = inhibition, actives largely listed as inhibitors; actives 4.3% (n = 150,000); active means well fitted inhibition curve with a large enough effect, not every such curve was filed as active; inconclusive means small, poorly fitted or top-dose-only effect, or another doubt; inactive means no such curve, though single readings can be large or run the other way; further: potency means the concentration at half of the fitted maximal effect; on the % scale 0 is the no-effect control and ±100 the full control effect
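20 nM HPGD preincubated 15 min at room temperature with compound in 50 mM Tris-HCl pH 8, 0.01% Tween 20. Started with 1 mM NAD+ and 30 uM prostaglandin E2; NADH fluorescence (360/450 nm) read 5 times over 30-s intervals, last minus first.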
HTT ATP protect – qHTS Multiplex Assay to Identify Dual Action Probes in a Cell Model of Huntington: Cytoprotection (ATP). PC12 HTT-Q103 induced, cytoprotection, ATP luminescence, 40 h. Potency, µM (doses to about 56.4 µM), inactives show cytoprotection (ATP increase), actives largely listed as activators. actives 0.14% (n = 230,000); further: potency means the concentration at half of the fitted maximal effect; % of control where 0% means no effect; nearly all actives have a fitted effect of over 45% in size
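Huntington model: PC12 line, ecdysone-inducible HTTQ103 exon1–GFP, tebufenozide 100 nM. Test articles in a dose series. Endpoint luminescence from cellular ATP.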
CBFb RUNX1 block – qHTS Assay for Compounds Blocking the Interaction Between CBF-beta and RUNX1 for the Treatment of Acute Myeloid Leukemia | Runt-related transcription factor 1 (Homo sapiens) + Core-binding factor subunit beta … | AlphaScreen CBFb-His/RUNX1-biotin binding, biochemical | Potency, µM (titrated, usually from 59.8 µM), for inactives: top-dose activity, negative = inhibition, actives largely listed as inhibitors | 230,000 tested, under 10 active | AID 1477, 2009; further: % of control where 0% means no effect
Target sequence (Q01196 whole entry, looked up): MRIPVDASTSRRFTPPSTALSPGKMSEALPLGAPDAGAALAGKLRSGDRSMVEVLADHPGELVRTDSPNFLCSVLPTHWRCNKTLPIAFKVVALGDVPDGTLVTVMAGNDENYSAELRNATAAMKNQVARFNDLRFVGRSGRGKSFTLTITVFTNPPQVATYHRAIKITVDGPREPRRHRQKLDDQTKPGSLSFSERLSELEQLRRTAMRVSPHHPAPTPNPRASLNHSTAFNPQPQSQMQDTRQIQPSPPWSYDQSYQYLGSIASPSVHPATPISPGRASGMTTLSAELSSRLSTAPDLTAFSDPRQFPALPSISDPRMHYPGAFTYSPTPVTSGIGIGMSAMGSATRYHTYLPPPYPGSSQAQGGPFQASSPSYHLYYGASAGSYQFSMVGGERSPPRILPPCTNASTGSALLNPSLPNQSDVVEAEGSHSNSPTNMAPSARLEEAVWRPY
Target sequence (Q13951 whole entry, looked up): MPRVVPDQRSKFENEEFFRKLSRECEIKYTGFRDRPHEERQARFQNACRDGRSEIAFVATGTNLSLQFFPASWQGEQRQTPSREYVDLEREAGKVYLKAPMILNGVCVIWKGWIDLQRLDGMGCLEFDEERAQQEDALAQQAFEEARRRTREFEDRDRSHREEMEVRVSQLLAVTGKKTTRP
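CBFb-His/RUNX1-biotin, 30 nM each, preincubated 20 min RT; compound 15 min RT; Ni + streptavidin beads 50 ng each, 90 min RT; AlphaScreen read.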
ALDH1A1 inh – qHTS Assay for Inhibitors of Aldehyde Dehydrogenase 1 (ALDH1A1). Aldehyde dehydrogenase 1A1 (Homo sapiens), P00352. Purified ALDH1A1, NADH fluorescence, propionaldehyde substrate. Potency, µM (titrated, usually from 75.3 µM), inactives show at the highest dose activity, negative = inhibition, hits mostly inhibitors. actives 7.3% (n = 220,000); active means well fitted inhibition curve with a large enough effect, not every such curve was filed as active; inconclusive means small, poorly fitted or top-dose-only effect, or another doubt; inactive means no such curve, though single readings can be large or run the other way;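 further: potency means the concentration at half of the fitted maximal effect; plate controls were no enzyme wells and a reference inhibitor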
PNC inhibitor – High Content Assay for Compounds that inhibit the Assembly of the Perinucleolar Compartment. PC3M PTB-GFP, PNC prevalence imaging, 16 h; hits give low values. activity change (PNC), negative = inhibition, % at 10 µM. actives 3.1% (n = 140,000). AID 2417, 2010;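 active means readout at or below -70, meaning at least 70% loss of cells showing the perinucleolar compartment, a nuclear body marking cancer cells; inconclusive means readout between -30 and a set limit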;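 further: plate controls were DMSO wells for no effect and camptothecin positive control wells for full effect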
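Compounds are pinned in duplicate onto adhered PC3M cells stably expressing GFP-tagged PTB and incubated 16 h at 37 C. Cells are then fixed, nuclei stained with Hoechst, and PNC-positive cells counted.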
Active calls of the source: *; ? = inconclusive; . = no result given; [ ] = dose if it differs, or a comment. Unless noted, the call rests on the fitted dose curve; in most records, active means well fitted curve in the direction sought with a large enough effect; inconclusive means small, poorly fitted or top-dose-only effect, or another doubt; inactive means no such curve, though single readings can be large; an effect the other way counts as inactive or inconclusive.

SMILES	HTT aggregate	HPGD block	HTT ATP protect	CBFb RUNX1 block	ALDH1A1 inh	PNC inhibitor
CCCCCCCc1c(O)nc(SCC(=O)O)[nH]c1=O	-3.6%[9.22 µM]	.	12.8%[10 µM]	-3.0%	.	.
O=C1CC(NC23CC4CC(CC(C4)C2)C3)C(=O)N1c1ccc2c(c1)OCO2 (configuration not stated)	-3.2%	-4.5%	26.3%	11.1%	11.2µM*	-15.6
O=C(CN(CC1CCCO1)C(=O)CCC(=O)Nc1ccccn1)NCc1ccccc1 (configuration not stated)	5.6%	-15.8%	11.9%[10 µM]	0.7%	3.4%	-100.0*
N#CCCN1CCN(C(=S)c2ccc(-c3cccc(Cl)c3)o2)CC1	9.6%	28.2µM*	-7.9%	?	11.2µM*	-19.5
O=C(O)Cc1cc2ccccc2nc1C(=O)O	.	-9.9%	1.5%	8.2%[21.7 µM]	?	.
COc1ccc(N(CC(=O)NCC2CCCO2)S(=O)(=O)c2ccc(C)cc2)cc1OC (configuration not stated)	8.6%	-6.8%	13.0%	6.5%	4.1%	?
CC(C)[C@H](NC(=O)c1ccccc1)C(=O)OCC(=O)NCCc1ccc(F)cc1	5.7%	-12.1%	4.9%[10 µM]	14.4%	4.0%	-134.0*
CN1CCN(c2nc3ccccc3nc2C(C#N)C(=O)OC2CCCCC2)CC1 (configuration not stated)	12.6µM*	-10.1%	-100.6%	3.4%	15.8µM*	-22.9
COc1ncc2nc(-c3cccs3)c(=O)n(CCc3ccccc3)c2n1	.	.	10.3%	.	?	.
CCOC(=O)c1nnn(-c2nonc2N)c1CN1CCc2ccccc2C1	-6.7%	0.4%	-14.2%[10 µM]	13.9%	?	-83.2*
COc1ccc(OC)c(C2CC(=O)N3CN(c4ccccc4)CSC3=C2C#N)c1 (configuration not stated)	8.9%	7.08µM*	-23.4%	-5.8%	7.94µM*	34.5
O=C(NC1C/C(=N/O)c2cc3c(cc21)OCO3)C(F)(F)F (configuration not stated)	?	.	3.98µM*	-3.1%	1.9%	.
C=C1C(n2cnc3c(=O)[nH]c(N)nc32)C[C@H](O)[C@H]1CO (some centres not stated)	-29.7%	.	3.5%	.	.	.
CCOc1cc(-c2c(C#N)c(N)nc3c2CCCC3)ccc1O	-14.5%[9.22 µM]	?	12.0%[10 µM]	4.9%	?	-113.7*
O=C(O)CC[C@@H](NC(=O)c1ccccc1C(=O)O)C(=O)O	.	.	19.0%[1.9 µM]	.	.	.
COc1cc(-c2c(C#N)c(N)nc(SCc3ccncc3)c2C#N)cc(OC)c1OC	-11.8%[9.22 µM]	12.6µM*	-34.2%	1.6%	29.1%	?
COc1ccc2oc(C(=O)C3CC3)c(NC(=O)CCCN3C(=O)c4ccccc4C3=O)c2c1	.	.	-10.1%	.	.	.
O=C(c1ccncc1)N1CCC2(CCN(Cc3ccncc3)CC2)CC1	.	-3.2%	-82.4%	.	-8.2%	.
O=C1CCCN1Cc1ncnn1-c1ccccc1	-12.9%	-3.5%	4.9%[10 µM]	0.8%	6.5%	-100.0*
COc1cccc(C=Nc2cccnc2)c1O	5.8%	-22.4%	-27.5%	0.2%	-3.0%	11.2
Cc1ccccc1OCC(=O)N(Cc1ccc(N(C)C)cc1)C1CCS(=O)(=O)C1 (configuration not stated)	-4.4%[9.22 µM]	-3.1%	-4.5%	6.8%	11.2µM*	-10.2
CCCOc1ccc(OCC(=O)c2[nH]c(C)c(C(C)=O)c2C)cc1	8.91µM*	-4.0%	-5.5%	1.2%	9.0%	?
CN(C)c1ncc2nc(-c3cccc(C#N)c3)c(=O)n(C[C@H]3CCCO3)c2n1	.	.	-43.4%	.	?	.
Nc1nc2ccccc2[nH]1	.	-10.9%	11.2%	-2.0%[21.7 µM]	20µM*	.

Screens (PubChem)
